Laboratory results published in PubChem BioAssay (NCATS).
Inconclusive results are not listed. Unmarked numbers belong to inactive results. Calls of active or inactive are those of the source. The call rests on the fitted dose curve; in most records, active means well fitted inhibition curve with a large enough effect; inconclusive means small, poorly fitted or top-dose-only effect; inactive means flat fitted curve, though single readings scatter.

Target: Aldehyde dehydrogenase, mitochondrial (Homo sapiens) (UniProt P05091)
Assay: qHTS for Inhibitors of the Aldehyde Dehydrogenase Family (ALDH2) Primary screen (AID 2061308);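 further: plate controls were vehicle for no effect and reference inhibitor for full effect; nearly all actives have a fitted effect of over 55% in size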
Conditions: ALDH2 enzyme inhibition qHTS, 1536-well; series mostly up to 56 µM; activity change, negative = inhibition: at the top concentration

Compound | activity change, negative = inhibition [%] | Potency
CCCn1c(C)nc2c(N(C)CCN(C)C)nc(C)nc21 | 11.6 | –
O=C(CNC(=O)c1ccccc1)OC(CCc1ccccc1)C(=O)Nc1cc(C(F)(F)F)ccc1Cl (stereo unspecified) | -0.55 | –
COc1cc(O)c(C(CC(=O)N2CCC(C)CC2)c2ccc3c(c2)OCO3)c(OC)c1 (stereo unspecified) | -11.9 | –
O=[S+]([O-])(Nc1ccccc1F)c1cccc(NC/C=C/c2ccccc2)c1 | -20.3 | –
COc1ccc(OC)c(NC(=O)C(OC(=O)CNC(=O)c2ccccc2)c2ccccc2)c1 (stereo unspecified) | 8.09 | –
COc1cccc(C2c3c(ncn(-c4ccc(NC(C)=O)cc4)c3=N)Oc3ccc4ccccc4c32)c1 (stereo unspecified) | 0.336 | –
COc1cccc(CNc2ccc(S(=O)(=O)Nc3cccnc3)cc2)c1O | 3.82 | –
O=C(O)c1ccc(S(=O)(=O)N[C@H](Cc2ccc([N+](=O)[O-])cc2)C(=O)O)cc1 | -0.872 | –
Nc1ccc(NC(=O)Nc2nnc(-c3ccncc3)s2)cc1C(F)(F)F | 14.5 | –
O=C(/C=C/c1ccccc1)Nc1cccc(S(=O)(=O)Nc2ccccc2F)c1 | – | inactive
CC(=O)Nc1ccc(Cl)cc1C(=O)c1ccc[nH]1 | 8.58 | –
Cc1ccccc1S(=O)(=O)Nc1cnccc1C(=O)Nc1nc(-c2ccccc2)cs1 | -9.21 | –
COc1ccc(NS(=O)(=O)c2ccc(C)cc2)cc1C(=O)Nc1nc(-c2ccccc2)cs1 | 12.3 | –
Cc1cc2c(s1)c1cnn(Cc3ccc(C(C)(C)C)cc3)c(=O)c1n2C | -6.51 | –
Cn1nnnc1Sc1ncnc2scc(-c3cccs3)c12 | 11.6 | –
NCCCC[C@H](N)C(=O)Nc1ccc(Cl)cc1C(=O)c1ccc[nH]1 | -17.9 | –
